This is a sample that favours compounds with a hit; in the whole collection about 3.5% have one here.
TEAD-YAP inh: TEAD-YAP interaction inhibition | inhibition, % at 9.12 µM | actives 1.4% (n = 640,000) | AID 1259422 | HEK-TIYL cells, TEAD-Gal4/YAP UAS-luciferase luminescence; in the data active means inhibition above about 32%;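 further: 0% = median of test compound wells and 100% = reference inhibitor wells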
GPR151 activ: activates the human receptor GPR151; PathHunter beta-arrestin GPR151 cells, luminescence; Q8TDV0; activation, % at 11.2 µM; actives 1% (n = 650,000); in the data active means activation above about 4.9%;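 further: 0% = median of compound wells and 100% = cells with positive control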
MITF primary: blocks human microphthalmia-associated transcription factor. O75030. AlphaScreen MITF homodimerization, bead proximity signal. inhibition, % at 2.6 µM. actives 0.91% (n = 650,000). AID 1259374; in the data active means inhibition above about 50%;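 further: 0% = vehicle wells with protein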
Target sequence (O75030 whole entry, looked up): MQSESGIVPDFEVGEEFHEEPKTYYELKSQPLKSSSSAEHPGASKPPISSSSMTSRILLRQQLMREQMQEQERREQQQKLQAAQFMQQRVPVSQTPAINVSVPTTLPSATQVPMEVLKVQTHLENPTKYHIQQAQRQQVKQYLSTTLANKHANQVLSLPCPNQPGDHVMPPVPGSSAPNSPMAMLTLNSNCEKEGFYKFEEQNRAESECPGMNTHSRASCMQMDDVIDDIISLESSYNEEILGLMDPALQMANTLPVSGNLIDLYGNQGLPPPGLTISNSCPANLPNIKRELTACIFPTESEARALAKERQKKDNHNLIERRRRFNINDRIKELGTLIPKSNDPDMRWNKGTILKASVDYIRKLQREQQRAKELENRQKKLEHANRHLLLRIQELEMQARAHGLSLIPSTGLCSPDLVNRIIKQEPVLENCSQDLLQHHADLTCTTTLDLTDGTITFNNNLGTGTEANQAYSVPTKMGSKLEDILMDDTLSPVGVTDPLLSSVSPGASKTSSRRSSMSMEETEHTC
FBW7 act: human FBW7 E3 ligase activation, primary screen; actives 0.13% (n = 650,000); normalized activity (activation), % at 26.1 µM; AlphaScreen FBW7–phospho-cyclin E peptide binding, activator screen; in the data active means normalized activity above about 1.9%;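 further: purified mutant Fbw7 with reduced substrate affinity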
MITF inh conf: confirmation of human MITF inhibitors | inhibition, % at 2.6 µM | AlphaScreen MITF homodimerization, biotin/His-MITF beads | shares compounds with MITF primary | actives 16% (n = 4,700);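 active means inhibition above a cutoff derived from the DMSO control wells, cut at about 28% in these data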;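 further: 0% = MITF dimer wells with DMSO only; inhibitors lower the bead chemiluminescence by keeping MITF from dimerizing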
AS interf ctr: counter-screen: compounds optically interfering with AlphaScreen | shares compounds with MITF primary | LysRS AlphaScreen counterscreen, signal interference, triplicate | inhibition, % at 2.6 µM | actives 7.6% (n = 4,700);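 active means inhibition above a cutoff derived from the DMSO control wells, cut at about 30% in these data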
Active calls of the source: *; / = no result given.

SMILES	TEAD-YAP inh	GPR151 activ	MITF primary	FBW7 act	MITF inh conf	AS interf ctr
COc1ccc(CC(=O)NCC(c2cccs2)N2CCc3ccccc3C2)cc1 (stereo not given)	-3	3	-7	0	/	/
O=S(=O)(c1ccc(F)cc1)N1CCN(Cc2cccc(Cl)c2)CC1	1	1	60*	0	5	14
O=S(=O)(c1ccc(F)cc1)N1CCN(Cc2cccc3ccccc23)CC1	-16	0	82*	1	10	9
O=C(CN1CC(=O)N2CCCC2C1=O)NCCc1ccccc1 (stereo not given)	1	-2	-4	0	/	/
COc1ccc(Cc2nnc(SCC(=O)Nc3ccc(C)c([N+](=O)[O-])c3)n2C)cc1	-4	0	-11	0	/	/
N#Cc1cccc(-c2ccnc(Nc3ccc(S(N)(=O)=O)cc3)n2)c1	-4	1	1	0	/	/
CNCC(=O)Nc1c2c(nc3c1CCC3)CCCC2	0	0	61*	0	-2	-1
Fc1ccc(CN2CCN(C3CCCCCC3)CC2)cc1	8	2	64*	0	16	21
Cc1cccc(N2NC(=O)/C(=C/c3ccc(Br)c([N+](=O)[O-])c3)C2=O)c1	0	-1	0	0	/	/
O=C(Nc1nc(-c2ccccc2)c(C(=O)c2ccccc2)s1)c1cc(Cl)ccc1[N+](=O)[O-]	1	1	0	0	/	/
COc1ccc(OCCN2CCN(S(=O)(=O)c3ccc4c(c3)OCCO4)CC2)cc1	-6	-1	85*	0	7	16
COc1ccc(CN2CCN(S(=O)(=O)c3ccc(F)cc3)CC2)cc1OC	5	-2	53*	1	-1	10
CCOC(=O)c1nn(-c2ccc(F)cc2)c(=O)c2c(NC(=O)CC(C)(C)C)scc12	-8	0	10	1	/	/
O=C(C1CCN(Cc2nc3ccccc3[nH]2)CC1)N1CCc2ccccc2C1	13	0	62*	0	6	15
CN1CCN(CC(=O)Nc2c3c(nc4c2CCC4)CCCC3)CC1	3	-1	74*	0	4	4
Fc1cccc(CNCc2ccco2)c1	-2	0	-6	0	/	/
CCc1nc(NCCCCCO)c2nnn(Cc3ccccc3F)c2n1	12	1	59*	0	6	15
CCn1c(=O)n(-c2ccccc2)c(=O)c2c3c(sc21)CN(C(C)=O)CC3	3	1	0	1	/	/
O=C(c1csc(-n2cccc2)n1)N1CCN(c2ccccn2)CC1	2	-1	60*	0	14	9
C=CCc1ccccc1OCCOCCNCCCOC	12	0	58*	0	-11	-5
O=C(Nc1ccc(O)c(-c2nc3ccccc3s2)c1)c1ccccc1Oc1ccccc1	-1	1	-7	0	/	/
CCS(=O)(=O)N1CCN(Cc2ccc(OC)c(OC)c2)CC1	1	0	50	0	/	/
CCCNC(=O)Nc1ccc(Cl)c(C(=O)O)c1	2	0	64*	0	-16	-8
COc1cc(CN2CCN(Cc3ccco3)CC2)cc(OC)c1O	5	0	76*	0	3	9
O=C(N/N=C/c1cc(O)ccc1Br)c1ccncc1	77*	0	114*	1	120*	100*
SMILES	TEAD-YAP inh	GPR151 activ	MITF primary	FBW7 act	MITF inh conf	AS interf ctr
COCCNC(=O)c1cc2n(n1)C(C(F)(F)F)CC(c1ccc(Cl)cc1)N2 (stereo not given)	4	0	4	0	/	/
COc1cc(C(C)=O)ccc1OCCN1CCN(Cc2ccccc2)CC1	11	-1	62*	1	6	10
Brc1ccc(C2Nc3c(I)cccc3C3C=CCC32)cc1 (stereo not given)	11	-2	10	0	/	/
COc1cc(CN2CCN(Cc3ccc4c(c3)OCO4)CC2)c([N+](=O)[O-])cc1OC	2	2	69*	0	17	19
OC(CNCCCn1ccnc1)COc1cccc2ccccc12 (stereo not given)	12	-1	84*	0	18	17
CC1(C)CC(=O)C(C=NCc2cccs2)=C(O)C1	-3	-1	-9	1	/	/
COC(=O)c1cc(Nc2ncnc3c2cnn3-c2cccc(C)c2)cc(C(=O)OC)c1	9	1	4	0	/	/
Brc1c(OCCn2ccnc2)ccc2ccccc12	17	2	57*	0	-9	18
CC(C)N(CCNc1ncnc2nc(Nc3ccc(C(F)(F)F)cc3)[nH]c12)C(C)C	2	-1	9	0	/	/
COc1ccc(C)cc1NC(=O)CCn1c(=O)oc2ccccc21	9	-1	10	0	/	/
CCN(CC)C(=O)C1CCCN(c2cc(C(=O)NCCCN3CCCC3=O)ccn2)C1 (stereo not given)	6	1	-10	0	/	/
O=[N+]([O-])c1ccc(S(=O)(=O)N2CCN(C3CCCCCC3)CC2)cc1	0	0	38	0	/	/
CC(C(=O)N1CCCCC1)N(C)CC(=O)Nc1ccc(F)c(F)c1F (stereo not given)	6	0	69*	0	9	14
O=C1CCCN1CC(=O)N1CCCC(CNC(=O)C2(c3ccc(Cl)cc3)CC2)C1 (stereo not given)	-4	0	-1	0	/	/
COc1ccccc1C(=O)Nc1cccc(N2CCC(NCC3CCOCC3)CC2)c1	6	-1	6	0	/	/
CCn1c(C(=O)O)c(CNCC(C)c2ccccc2)c2ccc(OC)cc21 (stereo not given)	0	-2	-4	0	/	/
c1ccc(Oc2cccc(CN3CCN(Cc4ccco4)CC3)c2)cc1	-4	-1	69*	0	7	4
COc1cc2c(cc1/C=C1/C(C)=C(C#N)c3nc(N)c(C#N)c(C)c31)OCO2	-6	1	-16	0	/	/
O=C(C1CCN(Cc2nc3ccccc3[nH]2)CC1)N1CCN(c2ccc(F)cc2)CC1	15	-1	58*	0	10	14
C=CCc1cccc(OC)c1OCCCN1CCN(C)CC1	6	-1	78*	0	-9	1
COc1cccc(CN2CCN(Cc3ccc(C)cc3)CC2)c1OC	-4	0	76*	0	-1	-2
O=[N+]([O-])c1ccc(Nc2nc(-c3ccncc3)cs2)cc1	-15	0	51*	0	-6	-2
COc1ccc(-n2c(=O)c3ccccc3n(CC(=O)N3CCCC3)c2=O)cc1	2	-1	-15	0	/	/
Cc1cc(C=C2C(=O)c3ccccc3C2=O)c(C)n1-c1ccc(S(N)(=O)=O)cc1	6	1	-6	0	/	/
CCN1CCN(CCCOc2cccc(C)c2C)CC1	2	0	67*	0	9	8
COc1cc(Nc2nc(NCc3cccnc3)c3ncn(-c4ccccc4)c3n2)cc(OC)c1OC	1	1	12	0	/	/
COc1cc2nc(NC3CCN(Cc4ccccc4)CC3)nc(NCCN(C(C)C)C(C)C)c2cc1OC	-2	-1	-19	0	/	/
COc1ccc(/C(N)=N/OC(=O)COc2ccc(Br)cc2)cc1OC	-4	1	-5	0	/	/
COc1cccc(CN2CCC(C(=O)NC3CCCCCC3)CC2)c1	5	0	65*	0	15	18

Compound activity from PubChem BioAssay.
